Of roughly 7,900 targets only a part is listed; those with a hit were picked by preference. About 0.6% of all pairs of compound and target were hits. Values without a mark were called inactive.
These targets were tested with C1=CC2=C(C=CC(=C2)/C=C\3/C(=O)NC(=NCC4=CC=CS4)S3)N=C1 (assay: log2 fold change, soluble protein after heating vs DMSO (PISA); higher = thermal stabilisation; K562 cells, 10 uM, 30 min; active = over 0.2 and 3.5 SD of the protein, either way, in both replicates (recomputed)).
Method in brief: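 Soluble protein was quantified by TMTpro 16plex LC-MS/MS after channel sums were equalised. It was obtained as the supernatant after 21,000xg for 90 min from pooled aliquots of K562 cells (2×10^6 cells/mL, 10 μM compound, 30 min) heated for 3 min across 48°C-58°C and extracted in PBS with 0.5% NP-40 at 4°C. Thermal stability values are relative to control samples and come from duplicates. They are given as log2 fold changes.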
Sequence of UniProt P21283 (P21283 whole entry, looked up): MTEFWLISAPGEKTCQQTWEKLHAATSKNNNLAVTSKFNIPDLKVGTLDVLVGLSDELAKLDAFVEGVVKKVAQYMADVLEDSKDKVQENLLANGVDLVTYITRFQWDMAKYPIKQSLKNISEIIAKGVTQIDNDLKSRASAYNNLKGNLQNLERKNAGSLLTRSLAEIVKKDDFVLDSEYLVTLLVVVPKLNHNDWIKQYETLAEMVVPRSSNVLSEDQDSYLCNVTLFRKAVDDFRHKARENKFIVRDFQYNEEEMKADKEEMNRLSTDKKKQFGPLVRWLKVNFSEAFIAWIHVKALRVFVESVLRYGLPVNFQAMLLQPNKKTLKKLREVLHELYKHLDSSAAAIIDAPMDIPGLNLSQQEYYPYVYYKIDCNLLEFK
Sequence of UniProt P08243 (P08243 whole entry, looked up): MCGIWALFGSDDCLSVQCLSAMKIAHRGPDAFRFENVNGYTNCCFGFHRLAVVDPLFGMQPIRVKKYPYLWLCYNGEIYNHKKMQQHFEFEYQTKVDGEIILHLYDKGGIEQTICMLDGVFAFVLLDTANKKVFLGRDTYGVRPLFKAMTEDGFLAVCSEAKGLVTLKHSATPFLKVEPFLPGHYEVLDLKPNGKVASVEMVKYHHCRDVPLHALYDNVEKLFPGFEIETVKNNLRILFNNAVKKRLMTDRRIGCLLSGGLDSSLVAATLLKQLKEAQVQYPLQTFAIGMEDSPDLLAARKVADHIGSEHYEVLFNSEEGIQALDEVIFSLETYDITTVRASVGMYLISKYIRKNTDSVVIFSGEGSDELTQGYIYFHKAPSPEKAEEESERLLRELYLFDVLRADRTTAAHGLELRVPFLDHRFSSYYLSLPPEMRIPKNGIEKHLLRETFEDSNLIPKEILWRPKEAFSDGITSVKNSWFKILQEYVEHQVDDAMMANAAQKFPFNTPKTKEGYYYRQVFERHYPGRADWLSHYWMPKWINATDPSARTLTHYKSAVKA
Sequence of UniProt Q9UKV3 (Q9UKV3 whole entry, looked up): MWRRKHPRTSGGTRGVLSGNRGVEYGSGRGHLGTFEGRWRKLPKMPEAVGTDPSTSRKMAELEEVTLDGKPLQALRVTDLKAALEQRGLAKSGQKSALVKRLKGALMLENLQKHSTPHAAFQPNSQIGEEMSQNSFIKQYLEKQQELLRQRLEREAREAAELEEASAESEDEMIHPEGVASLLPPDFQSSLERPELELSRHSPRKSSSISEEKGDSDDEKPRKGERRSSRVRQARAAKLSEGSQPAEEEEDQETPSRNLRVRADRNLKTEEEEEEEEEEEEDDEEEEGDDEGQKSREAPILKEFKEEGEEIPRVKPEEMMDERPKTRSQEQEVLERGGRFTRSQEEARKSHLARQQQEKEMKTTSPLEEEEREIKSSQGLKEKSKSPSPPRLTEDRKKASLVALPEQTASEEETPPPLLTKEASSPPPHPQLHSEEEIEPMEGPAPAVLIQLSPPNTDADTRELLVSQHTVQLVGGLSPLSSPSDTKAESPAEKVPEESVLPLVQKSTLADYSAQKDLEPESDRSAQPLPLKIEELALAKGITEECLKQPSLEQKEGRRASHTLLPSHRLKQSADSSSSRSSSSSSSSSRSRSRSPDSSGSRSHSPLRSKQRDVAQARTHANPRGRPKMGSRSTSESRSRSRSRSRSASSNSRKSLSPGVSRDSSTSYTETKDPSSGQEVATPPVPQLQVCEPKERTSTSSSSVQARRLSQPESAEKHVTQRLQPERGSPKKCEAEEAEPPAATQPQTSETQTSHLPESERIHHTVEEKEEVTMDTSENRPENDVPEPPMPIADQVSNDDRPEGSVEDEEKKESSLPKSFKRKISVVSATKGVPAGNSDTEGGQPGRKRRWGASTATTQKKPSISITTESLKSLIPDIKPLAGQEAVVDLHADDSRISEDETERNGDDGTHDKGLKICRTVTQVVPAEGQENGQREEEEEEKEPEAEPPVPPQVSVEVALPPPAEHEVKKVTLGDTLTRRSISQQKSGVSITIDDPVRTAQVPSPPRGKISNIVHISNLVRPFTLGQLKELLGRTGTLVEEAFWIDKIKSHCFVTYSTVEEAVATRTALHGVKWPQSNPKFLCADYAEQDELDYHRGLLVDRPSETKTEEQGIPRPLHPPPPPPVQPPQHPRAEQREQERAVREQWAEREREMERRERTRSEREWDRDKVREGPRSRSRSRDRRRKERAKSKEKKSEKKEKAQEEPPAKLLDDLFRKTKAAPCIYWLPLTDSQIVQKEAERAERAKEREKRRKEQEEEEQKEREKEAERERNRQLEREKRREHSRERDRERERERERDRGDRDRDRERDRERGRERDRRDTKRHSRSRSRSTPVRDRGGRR
Sequence of UniProt Q14137 (Q14137 whole entry, looked up): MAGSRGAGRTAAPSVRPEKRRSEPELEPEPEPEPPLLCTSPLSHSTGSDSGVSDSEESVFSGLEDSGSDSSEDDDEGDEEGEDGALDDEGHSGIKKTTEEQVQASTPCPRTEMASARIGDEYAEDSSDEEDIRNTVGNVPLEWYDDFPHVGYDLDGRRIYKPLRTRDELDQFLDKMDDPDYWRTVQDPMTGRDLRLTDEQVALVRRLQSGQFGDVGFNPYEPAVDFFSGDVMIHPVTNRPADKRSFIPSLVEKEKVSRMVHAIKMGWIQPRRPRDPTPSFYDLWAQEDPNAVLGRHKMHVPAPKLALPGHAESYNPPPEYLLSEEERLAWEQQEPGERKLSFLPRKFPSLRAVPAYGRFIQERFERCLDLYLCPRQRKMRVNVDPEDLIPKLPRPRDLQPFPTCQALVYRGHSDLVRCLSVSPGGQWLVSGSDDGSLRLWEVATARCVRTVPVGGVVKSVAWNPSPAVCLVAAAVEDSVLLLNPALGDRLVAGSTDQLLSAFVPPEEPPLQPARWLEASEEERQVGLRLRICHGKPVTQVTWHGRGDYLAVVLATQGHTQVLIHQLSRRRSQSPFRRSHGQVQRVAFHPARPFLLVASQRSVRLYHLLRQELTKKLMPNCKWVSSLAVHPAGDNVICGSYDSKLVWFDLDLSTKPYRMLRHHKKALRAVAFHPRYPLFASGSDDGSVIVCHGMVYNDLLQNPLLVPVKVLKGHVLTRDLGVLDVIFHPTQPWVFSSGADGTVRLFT
Sequence of UniProt P35611 (P35611 whole entry, looked up): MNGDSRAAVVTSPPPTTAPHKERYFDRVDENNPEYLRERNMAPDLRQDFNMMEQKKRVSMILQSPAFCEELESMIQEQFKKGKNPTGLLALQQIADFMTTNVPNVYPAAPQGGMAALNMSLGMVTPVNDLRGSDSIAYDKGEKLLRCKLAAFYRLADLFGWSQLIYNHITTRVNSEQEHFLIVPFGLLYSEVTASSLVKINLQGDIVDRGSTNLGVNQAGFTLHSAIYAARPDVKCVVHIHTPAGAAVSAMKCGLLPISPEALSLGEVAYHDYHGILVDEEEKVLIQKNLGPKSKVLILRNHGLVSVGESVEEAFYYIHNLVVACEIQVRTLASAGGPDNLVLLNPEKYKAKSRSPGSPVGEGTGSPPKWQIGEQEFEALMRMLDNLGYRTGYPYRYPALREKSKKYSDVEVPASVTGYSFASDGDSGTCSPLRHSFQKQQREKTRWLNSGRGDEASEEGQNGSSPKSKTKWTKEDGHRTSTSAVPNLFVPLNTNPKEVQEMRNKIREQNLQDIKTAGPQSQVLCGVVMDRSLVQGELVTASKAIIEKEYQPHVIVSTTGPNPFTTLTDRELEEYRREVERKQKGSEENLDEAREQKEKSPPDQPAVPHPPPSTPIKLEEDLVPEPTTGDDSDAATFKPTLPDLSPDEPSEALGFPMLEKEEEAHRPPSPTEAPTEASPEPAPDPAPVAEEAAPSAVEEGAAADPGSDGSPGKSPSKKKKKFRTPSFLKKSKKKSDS
Sequence of UniProt Q10589 (Q10589 whole entry, looked up): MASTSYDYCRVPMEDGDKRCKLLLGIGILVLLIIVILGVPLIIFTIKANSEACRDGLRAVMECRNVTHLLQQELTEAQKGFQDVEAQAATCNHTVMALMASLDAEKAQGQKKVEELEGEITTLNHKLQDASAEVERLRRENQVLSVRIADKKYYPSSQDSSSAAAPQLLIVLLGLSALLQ
Sequence of UniProt O95870 (O95870 whole entry, looked up): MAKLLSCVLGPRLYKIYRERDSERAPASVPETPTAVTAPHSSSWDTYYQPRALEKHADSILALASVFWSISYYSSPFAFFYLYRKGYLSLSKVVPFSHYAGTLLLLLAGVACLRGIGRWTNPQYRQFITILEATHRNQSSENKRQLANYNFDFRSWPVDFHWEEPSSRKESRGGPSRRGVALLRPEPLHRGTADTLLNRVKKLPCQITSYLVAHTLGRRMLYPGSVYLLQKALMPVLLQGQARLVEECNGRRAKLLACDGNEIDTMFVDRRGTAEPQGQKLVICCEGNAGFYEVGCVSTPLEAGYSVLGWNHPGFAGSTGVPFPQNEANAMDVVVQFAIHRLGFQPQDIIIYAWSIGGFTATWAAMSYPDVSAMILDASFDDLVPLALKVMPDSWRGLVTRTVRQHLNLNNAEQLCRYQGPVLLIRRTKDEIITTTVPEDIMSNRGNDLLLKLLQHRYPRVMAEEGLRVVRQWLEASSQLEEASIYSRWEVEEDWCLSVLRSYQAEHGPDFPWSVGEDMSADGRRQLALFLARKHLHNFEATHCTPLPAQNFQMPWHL
Sequence of UniProt Q9Y2Y0 (Q9Y2Y0 whole entry, looked up): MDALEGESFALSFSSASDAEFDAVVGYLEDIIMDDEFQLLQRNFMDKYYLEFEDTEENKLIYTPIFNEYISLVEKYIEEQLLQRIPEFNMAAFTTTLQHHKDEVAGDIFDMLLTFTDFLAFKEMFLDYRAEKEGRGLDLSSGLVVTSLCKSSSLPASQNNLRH
Sequence of UniProt P54709 (P54709 whole entry, looked up): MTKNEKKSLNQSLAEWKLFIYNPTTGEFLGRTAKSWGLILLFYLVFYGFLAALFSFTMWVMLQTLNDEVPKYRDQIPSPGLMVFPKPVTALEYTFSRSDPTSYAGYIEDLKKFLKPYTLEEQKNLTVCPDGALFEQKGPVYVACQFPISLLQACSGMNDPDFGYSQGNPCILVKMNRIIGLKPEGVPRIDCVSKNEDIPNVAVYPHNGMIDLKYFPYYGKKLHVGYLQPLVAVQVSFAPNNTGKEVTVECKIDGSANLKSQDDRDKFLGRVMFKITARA
ATP6V0A1 isoform 3 (UniProt Q93050) was tested, and the log2 fold change was 0.
ADPRHL2 (UniProt Q9NX46) showed a log2 fold change of 0.043.
For BUB1B isoform 3 (UniProt O60566), the log2 fold change was 0.157.
ATP2A3 isoform 2 (UniProt Q93084) showed a log2 fold change of -0.014.
In the case of ACIN1 (UniProt Q9UKV3), the log2 fold change was 0.051.
With AIP (UniProt O00170) the log2 fold change was 0.042.
In the case of ATP1B3 (UniProt P54709), the log2 fold change was -0.021.
ALDH9A1 (UniProt P49189) gave a log2 fold change of -0.023.
Target ATP6V1C1 (UniProt P21283) has a log2 fold change of -0.011.
For APPL1 (UniProt Q9UKG1), the log2 fold change was 0.055.
For AKAP8L (UniProt Q9ULX6), the log2 fold change was -0.006.
For ATP23 (UniProt Q9Y6H3), the log2 fold change was 0.051.
ASNS (UniProt P08243) was tested, and the log2 fold change was 0.012.
ACTR1B (UniProt P42025) gave a log2 fold change of 0.02.
ARPP19 (UniProt P56211) was tested, and the log2 fold change was -0.061.
ARHGAP1 (UniProt Q07960) gave a log2 fold change of 0.038.
In the case of AGPAT3 isoform 3 (UniProt Q9NRZ7), the log2 fold change was 0.028.
Work on ATP13A2 (UniProt Q9NQ11) yielded a log2 fold change of 0.024.
ALDH6A1 (UniProt Q02252) showed a log2 fold change of 0.074.
ATR (UniProt Q13535) was tested, and the log2 fold change was 0.02.
Work on ARL2BP (UniProt Q9Y2Y0) yielded a log2 fold change of 0.093.
Work on AUP1 (UniProt Q9Y679) yielded a log2 fold change of 0.006.
With ADD1 isoform 3 (UniProt P35611) the log2 fold change was 0.071.
Target BOP1 (UniProt Q14137) has a log2 fold change of -0.053.
With ATP9B (UniProt O43861) the log2 fold change was -0.029.
For ABCC5 (UniProt O15440), the log2 fold change was 0.059.
Target BST2 (UniProt Q10589) has a log2 fold change of 0.009.
In the case of AKT2 (UniProt P31751), the log2 fold change was 0.068.
In the case of ABCA3 (UniProt Q99758), the log2 fold change was -0.027.
ALG3 (UniProt Q92685) gave a log2 fold change of 0.03.
Target BCCIP isoform 2 (UniProt Q9P287) has a log2 fold change of -0.025.
For ABHD16A (UniProt O95870), the log2 fold change was 0.208.
In the case of AKAP8 (UniProt O43823), the log2 fold change was -0.028.
With ARGLU1 (UniProt Q9NWB6) the log2 fold change was -0.38 (active).
ARFGAP1 (UniProt Q8N6T3) was tested, and the log2 fold change was -0.017.
AAR2 (UniProt Q9Y312) was tested, and the log2 fold change was 0.103.
